Assay results taken from PubChem BioAssay (NCI).
Compounds without any hit were thinned out: in the full panel of roughly 83,000, 20% have a hit.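 48-hour exposure, single concentration, 96-well plates; percent growth endpoint where 0 means no net growth. Active: below 10.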 Unmarked numbers belong to inactive results. Activity calls are given as the source filed them.

Experiments:
Assay in all cases: NCI-60 one-dose screen, 48 h (100 = growth as untreated, 0 = no growth, -100 = all killed)
SR leukemia = details: 10 µM unless noted
RPMI-8226 leukemia = details: 10 µM
OVCAR-8 ovarian = details: 10 µM unless noted
OVCAR-5 ovarian = details: 10 µM unless noted
OVCAR-4 ovarian = details: 10 µM unless noted
SK-OV-3 ovarian = details: 10 µM
IGROV1 ovarian = details: 10 µM unless noted
OVCAR-3 ovarian = details: 10 µM unless noted
HS 578T breast = details: 10 µM unless noted
NCI/ADR-RES ovarian = details: 10 µM unless noted
BT-549 breast = details: 10 µM unless noted
SW-620 colon = details: 10 µM unless noted
MCF7 breast = details: 10 µM unless noted
HCT-116 colon = details: 10 µM unless noted
HCC-2998 colon = details: 10 µM unless noted
KM12 colon = details: 10 µM unless noted
MDA-MB-435 melanoma = details: 10 µM unless noted
T-47D breast = details: 10 µM

Structure (SMILES)	growth (SR leukemia)	growth (RPMI-8226 leukemia)	growth (OVCAR-8 ovarian)	growth (OVCAR-5 ovarian)	growth (OVCAR-4 ovarian)	growth (SK-OV-3 ovarian) [%]	growth (IGROV1 ovarian)	growth (OVCAR-3 ovarian)	growth (HS 578T breast)	growth (NCI/ADR-RES ovarian)	growth (BT-549 breast)	growth (SW-620 colon)	growth (MCF7 breast)	growth (HCT-116 colon)	growth (HCC-2998 colon)	growth (KM12 colon)	growth (MDA-MB-435 melanoma)	growth (T-47D breast)
Cc1ccc(S(=O)(=O)N(c2ccc(Cl)cc2)c2ccc(Br)cc2C(=O)O)cc1	104%	108%	101%	101%	116%	112	109%	120%	102%	115%	134%	104%	104%	113%	115%	108%		
O=C(Nc1ccccc1O)c1ccc(NS(=O)(=O)c2cccc3cccnc23)cc1	32.8%	15.3%	23.9%	16.5%	74.5%	64.5	58.6%	62.5%	37.3%	29.2%	55.6%	30%	42.3%	23.7%	57.3%	74.8%	32.6%	
COc1cc(/C=C/C(=O)C(=Cc2ccc(F)c(F)c2)C(=O)/C=C/c2ccc(O)c(OC)c2)ccc1O	18.2%	19.9%	11.1%	115%	39.3%	94.4	5.44% (active)	-11.9% (active)	38.4%	57.6%		-44.7% (active)	35.8%	-76.5% (active)	-71.9% (active)	1.53% (active)	0.136% (active)	44.1%
COc1cc(C(F)(F)F)ccc1-c1cc(-c2ccc(F)cc2)n[nH]1	107%	67.5%	84.7%	88.7%	71.2%	104	80.6%	91.9%	96.3%		106%	98.3%	50.4%	82.2%	108%	88.1%	96%	62.7%
CC(C)(C)[Si](C)(C)OC1[C@@H](CNC(=O)NC(=O)CCl)O[C@@H](n2cnc3c(N)ncnc32)[C@H]1O[Si](C)(C)C(C)(C)C (stereo partly drawn)	-58.2% (active)	-43% (active)	-47.7% (active)	-37.5% (active)	-54.7% (active)	92	-61.8% (active)	-91.5% (active)	-16.9% (active)		-70.6% (active)	-82% (active)	-75.5% (active)	-87.7% (active)	-69.5% (active)	-82.4% (active)	-90% (active)	13.5%
CCN1C(=O)C2(Nc3ccccc3S2)c2cc(C)ccc21 (stereo not drawn)	111%	92.9%	97.8%	91.8%	95.9%	100	98.2%	108%	116%	101%	110%	96.5%	101%	96.7%	105%	107%		93.5%
Cn1c(=O)c(S(=O)(=O)c2ccccc2)cc2ccc3c(cnn3-c3ccc(Cl)cc3)c21	79%	75.9%	60.9%	94.3%	39.1%	69.7	96%	94.5%	69.3%		66.1%	90.5%	99.8%	63.5%	93.4%	89.3%	80.8%	50.5%
CCCC1=NNC(=O)C1	103%	100%	102%	103%	106%	104	103%	120%	110%	115%	99.2%	99.8%	96.3%	98.5%	119%	117%		101%
Nc1cc2[nH]c(=O)c3ccccc3c2cc1Br	61.9%	76.9%	77.6%	60.6%	59.2%	87.9	59.6%	72.1%	67%	81.7%		82.9%	24.5%	77%	69.5%	78.9%	95.3%	20.6%
COC(=O)c1ccc(C(=O)Nc2ccccc2N)cc1	67.1%	12.6%	56.9%	53.4%	96.2%	92.6	74.7%	87.5%	75%	53.1%	60%	72.3%	69.2%	75.4%	85.8%	86.3%	77.7%	
NC(=S)N/N=C1\c2ccccc2-c2c(F)c(F)c(F)c(F)c21	2.57% (active)	67.1%	39.6%	108%	56.5%	98.8	20.8%	61.6%	107%	10.2%		59.8%	28.7%	5.16% (active)	90.1%	93.5%		8.63% (active)
COc1nc2c(cc1S(=O)(=O)c1ccccc1)CCc1c-2cnn1-c1ccccc1Cl	37.9%	56.8%	59.8%	70.6%	67.8%	85.7	77.1%	70.8%	68.4%		51.8%	79.1%	42.2%	48.4%	77.7%	49.7%	65.7%	26.5%
COc1ccc(-n2c(SCc3cc(OC)c(OC)c(OC)c3)nc3ccc(C)cc3c2=O)c(OC)c1	7.68% (active)	-4.23% (active)	45.6%	43.2%	57.4%	45.3	35.7%	-4.61% (active)	6.73% (active)	1.42% (active)	32.1%	21%	15.5%	18.1%	45.5%	18.1%		33.1%
ONc1nc(NO)c2[nH]cnc2n1	21.3%	45.1%	58.3%	89.5%	84.7%	97.1	86.9%	87.8%	108%		77.4%	55%	90.2%	46.8%	121%	110%	75.7%	53.5%
COc1cc(/C=C/C(=O)CC(=O)/C=C/c2cc(Br)c(OC)c(OC)c2)cc(Br)c1OC	49.6%	116%	102%	99.1%	103%	96.6	109%	102%	113%	99.3%		114%	97.4%	98.3%	109%	103%	101%	83.7%
Cc1c(C)n(CC(O)CNC2CCCCC2C)c2ccccc12 (stereo not drawn)	1.95% (active)	-10.6% (active)	4.94% (active)	-58.8% (active)	-26.2% (active)	52.9	-73.1% (active)	-89.8% (active)	28.3%	3.85% (active)	-94.3% (active)	-77% (active)	-23.4% (active)	-81.9% (active)		-77.9% (active)		-10.5% (active)
C=C1CC[C@@H]2[C@@](C)(CCC[C@]2(C)C(=O)O)[C@@H]1CC[C@H](CO)CCO	85.2%	113%	104%	108%	99%	102	99%	76.4%	107%	104%		114%	101%	107%	108%	102%	109%	90.5%
C=CC[P+](c1ccccc1)(c1ccccc1)c1ccccc1	35.7%	6.29% (active)	45.8%	77%	46%	70.8	73.2%	32%	79.4%		47.5%	79.7%	27.2%	36.7%	51.7%	31.3%	32.3%	16.5%
